Consider 40 compounds from PubChem BioAssay (NCATS).

Structures are written as SMILES. Records with an inconclusive call do not appear. Calls of active or inactive are those of the source. Calls follow the shape of the dose curve; as a rule, active = well fitted cell-killing curve with a large enough effect; inconclusive = small, poorly fitted or top-dose-only effect, or effect the other way; inactive = no such curve, though single readings can be large or run the other way.
Potency is read from the fitted curve at half-maximal effect.

This test is described as follows: Quantitative High-Throughput drug screen in 47 multiple myeloma cell lines against the NCATS MIPE library collection: KMS20_JCRB cell viability assay (AID 1918973). Also: nearly all actives have a fitted effect of over 45% in size. The conditions noted are these: CellTiter-Glo ATP, 48 h; series mostly up to 45.8 µM; viability (% of DMSO): at the top concentration. From the text:
PI: Beverly A. Mock Ph.D.
Laboratory of Cancer Biology and Genetics,
Center for Cancer Research, National Cancer Institute,
National Institute of Health, Bethesda, Maryland
Drug resistance and disease progression are common in multiple myeloma (MM) patients, underscoring the need for new therapeutic combinations. […] We hypothesized that effective combinations would reduce MYC expression and enhance p16 activity. […] These preclinical data identify potentially useful drug combinations for evaluation in drug-resistant MM and reveal potential mechanisms of combined drug sensitivity.
Described herein is the primary MIPE qHTS used to cherrypick compounds. Validated compounds were then further tested for potential synergistic activiy.
[1] Peat TJ, Gaikwad SM, Dubois W, Gyabaah-Kessie N, Zhang S, Gorjifard S, Phyo Z, Andres M, Hughitt VK, Simpson RM, Miller MA, Girvin AT, Taylor A, Williams D, D'Antonio N, Zhang Y, Rajagopalan A, Flietner E, Wilson K, Zhang X, Shinn P, Klumpp-Thomas C, McKnight C, Itkin Z, Chen L, Kazandijian D, Zhang J, Michalowski AM, Simmons JK, Keats J, Thomas CJ, Mock BA. Drug combinations identified by high-throughput screening promote cell cycle transition and upregulate Smad pathways in myeloma. Cancer Lett. 2023 Aug 1;568:216284. doi: 10.1016/j.canlet.2023.216284. Epub 2023 Jun 24. PMID: 37356470; PMCID: PMC10408729.
SEQUENCE No. (e.g., 1, 2, 3, etc.); […] (e.g., Cells, Incubation, Reagent, etc.); VALUE and DESCRIPTION.
1; Cells; 5 uL; white, solid bottom 1536-well Greiner assay plate.
2; Compounds; 23 nL; Kalypsis pin tool (Wako USA) equipped with a 1536-well pin head to transfer to the assay plates.
3; Incubation; 48 hours; 37C incubation.
4; Reagent;5uL; CellTiter Glo (Promega).
5; Detector; 425V; Luminescence; Viewlux PerkinElmer.
NOTES (numbers refer to Sequence numbers above)
1. The cell-based screening methods employed in this study were like those previously published. Briefly, the corresponding myeloma cell lines were screened in 1,536-well plates with 500 cells, 5-uL per well for inhibition of cell viability (assessed by measuring ATP levels with CellTiterGlo).
2. NCATS MIPE 4.0 library of approved and investigational drugs were added using the Kalypsis pin tool. Wells treated with DMSO only for 100% viability and media only wells for 0% viability were used as controls.
3. The assay plates were covered and incubated for 48 hours in a 37C, 5% CO2 incubator with controlled humidity.
4. After 48 hours, CellTilter-GloTM luminescent substrate mix (Promega) reagent was added to the assay plate and plates we incubated for 5 min at room temperature.
5. Signal was measured as median relative luminescence units on a ViewLux (PerkinElmer) multiplate reader.
[1] Heske CM, Davis MI, Baumgart JT, Wilson K, Gormally MV, Chen L, Zhang X, Ceribelli M, Duveau DY, Guha R, Ferrer M, Arnaldez FI, Ji J, Tran HL, Zhang Y, Mendoza A, Helman LJ, Thomas CJ. Matrix Screen Identifies Synergistic Combination of PARP Inhibitors and Nicotinamide Phosphoribosyltransferase (NAMPT) Inhibitors in Ewing Sarcoma. Clin Cancer Res. 2017 Dec 1;23(23):7301-7311. doi: 10.1158/1078-0432.CCR-17-1121. Epub 2017 Sep 12. PMID: 28899971; PMCID: PMC6636827.
As to `CC[C@@H]([C@H](C)O)n1ncn(-c2ccc(N3CCN(c4ccc(OCC5CO[C@@](Cn6cncn6)(c6ccc(F)cc6F)C5)cc4)CC3)cc2)c1=O` (stereo not given in full), the “viability (% of DMSO)” value is 91.7% (inactive).

Regarding `COC(=O)Nc1ccc(-c2nc(N3CCOCC3)c3cnn(C4CCN(C(=O)OC)CC4)c3n2)cc1`, the Potency is 0.0148 µM (active). In the case of `NS(=O)(=O)c1ccc(Nc2nc(OCC3CCCCC3)c3[nH]cnc3n2)cc1`, the Potency was 20.9 µM (active). Regarding `CCOC(=O)[C@H](CCc1ccccc1)N[C@@H](C)C(=O)N1CCCC1C(=O)O` (stereo not given in full), the “viability (% of DMSO)” value was 106% (inactive). With `CC[C@H](NC(=O)[C@H](C)NC)C(=O)N1C[C@@H](O)C[C@H]1Cc1c(-c2[nH]c3cc(F)ccc3c2C[C@H]2C[C@H](O)CN2C(=O)[C@H](CC)NC(=O)[C@H](C)NC)[nH]c2cc(F)ccc12`, the Potency was 4.69 µM (active). Consider `CC(=O)NCCC(=O)N[C@@H](CCC(N)=O)C(=O)N[C@@H](CO)C(=O)N[C@@H](CCC(N)=O)C(=O)N[C@@H](CCC(N)=O)C(=O)N[C@H](C(=O)N[C@@H](Cc1ccccc1)C(=O)N[C@]1(C)CCCCCCC=CCCC[C@@](C)(C(=O)N[C@@H](CCC(N)=O)C(=O)N[C@@H](CC(N)=O)C(N)=O)NC(=O)[C@H](CC(C)C)NC(=O)[C@H](CC(C)C)NC(=O)[C@@H](CCCNC(=N)N)NC(=O)[C@H](Cc2c[nH]c3ccccc23)NC(=O)[C@H](CC(C)C)NC(=O)[C@H](CC(N)=O)NC1=O)[C@H](C)O`, for which the Potency is 18.7 µM (active). Take `O=C(O)C1=CO[C@@H](O[C@@H]2O[C@H](CO)[C@H](O)[C@H](O)[C@H]2O)[C@@H]2C(CO)=CC[C@H]12`: the “viability (% of DMSO)” value was 135% (inactive). On to `NC(=O)c1noc([C@H](CCCC2CCCCC2)CC(=O)NO)n1`, for which the Potency was 18.7 µM (active). In the case of `CC1=C(CC(=O)O)c2cc(F)ccc2C1=Cc1ccc(S(C)=O)cc1` (stereo not given), the Potency is 9.35 µM (active).

For `CCC(=C(CC)c1ccc(O)cc1)c1ccc(O)cc1`, the “viability (% of DMSO)” value is 97.1% (inactive). As to `C[C@@H]1C[C@H]2[C@@H]3CCC4=CC(=O)C=C[C@]4(C)[C@@]3(F)[C@@H](O)C[C@]2(C)[C@@]1(O)C(=O)CO`, the Potency is 0.418 µM (active). For the compound `COc1nccc(-c2c(-c3ccc(F)cc3)ncn2C2CCNCC2)n1`, the “viability (% of DMSO)” value is 123% (inactive). Consider `COc1ccc2nc3cc(Cl)ccc3c(Nc3cc(CN4CCCC4)c(O)c(CN4CCCC4)c3)c2n1`, for which the Potency was 20.9 µM (active). On to `Cc1ccc2c(=O)c3cccc(CC(=O)O)c3oc2c1C`, for which the Potency was 33.2 µM (active). `CCCCCOC(=O)Nc1nc(=O)n([C@@H]2O[C@H](C)[C@@H](O)C2O)cc1F` (stereo not given in full): the “viability (% of DMSO)” value was 123% (inactive). For `CCC(C)SSc1ncc[nH]1` (stereo not given), the Potency was 5.26 µM (active). As for `Nc1[nH]nc2nnc(-c3c(-c4ccccc4)nn4ccccc34)cc12`, the Potency was 2.09 µM (active). The same measure, in the same setting: with `COc1ccc(C=CC(=O)Nc2ccccc2C(=O)O)cc1OC` the figure was 11.8 µM (active); with `COc1ccc(-c2cc3nccn3c(Nc3ncccc3C(N)=O)n2)cc1OC`, 0.418 µM (active). Regarding `CC=C1C2C=C(C)CC1(N)c1ccc(=O)[nH]c1C2` (stereo not given), the “viability (% of DMSO)” value was 125% (inactive). For the compound `CC(C)n1c(C=C[C@H](O)C[C@H](O)CC(=O)O)c(-c2ccc(F)cc2)c2ccccc21`, the Potency was 20.9 µM (active).

With `Nc1ncnc2c1c(-c1cccc(OCc3ccccc3)c1)cn2C1CC(CN2CCC2)C1` (stereo not given), the Potency was 3.72 µM (active). On to `Cc1cc(C(C)Nc2ccccc2)c2nc(N3CCOCC3)cc(=O)n2c1` (stereo not given), for which the Potency is 10.5 µM (active).

As to `C[C@@H](N)c1ccc(C(=O)Nc2ccnc3[nH]ccc23)cc1`, the Potency is 18.7 µM (active). In the case of `C[C@@H]1[C@H](C)CC[C@]2(C(=O)O)CC[C@]3(C)C(=CC[C@@H]4[C@@]5(C)CC[C@H](O)C(C)(C)[C@H]5CC[C@]43C)[C@@H]12`, the “viability (% of DMSO)” value is 107% [at 92.2 µM] (inactive).

In the case of `C[C@@]1(C(=O)Nc2ccc(F)nc2)CCCN1c1nc(Nc2cc(C3CC3)[nH]n2)c2cccn2n1`, the Potency is 0.0743 µM (active). Consider `CN1CC(=O)N2C(Cc3c([nH]c4ccccc34)[C@H]2c2ccc3c(c2)OCO3)C1=O` (stereo not given in full), for which the “viability (% of DMSO)” value was 75.6% (inactive). Turning to `CCc1cccc(CC)c1NC(=O)N1Cc2[nH]nc(NC(=O)c3ccc(N4CCN(C)CC4)cc3)c2C1`, the Potency was 14.8 µM (active). For the compound `Cc1ccc(NC(=O)Nc2cc(C(F)(F)F)ccc2F)cc1Nc1ccc2c(c1)NC(=O)C2=Cc1ccc[nH]1`, the Potency is 5.9 µM (active). As for `Cc1cccc(Nc2nc(N[C@@H]3CCCC[C@H]3N)ncc2C(N)=O)c1`, the Potency was 4.69 µM (active).

For the compound `CCC(=C(c1ccc(O)cc1)c1ccc(OCCNC)cc1)c1ccccc1`, the Potency was 5.9 µM (active). Same read-out and setting: with `COc1ccc2c(c1)c(C1=C(c3c[nH]c4ccccc34)C(=O)NC1=O)cn2CCCN(C)C` the figure was 14.8 µM (active). For `C=CCc1cccc(C=NNC(=O)CN2CCN(Cc3ccccc3)CC2)c1O`, the Potency was 20.9 µM (active). Still for that read-out and setting: with `O=C(Nc1ccc(OC(F)(F)F)cc1)c1sccc1NCc1ccnc2ccccc12` the figure was 3.72 µM (active); with `Nc1nc(Cl)nc2c1ncn2[C@@H]1O[C@H](CO)[C@@H](O)[C@H]1F`, 0.0264 µM (active); with `CC(C)Oc1cc(Nc2nc(N[C@@H](C)c3ccc(F)cn3)ncc2Cl)[nH]n1`, 4.69 µM (active). As to `C[C@@H]1O[C@@H](O[C@H]2CC[C@@]3(C)[C@H](CC[C@@H]4[C@H]3C[C@@H](O)[C@]3(C)[C@@H](C5=CC(=O)OC5)CC[C@]43O)C2)C[C@H](O)[C@@H]1O[C@H]1C[C@H](O)[C@H](O[C@H]2C[C@H](O)[C@@H](O)[C@@H](C)O2)[C@H](C)O1` (stereo in doubt), the Potency was 0.27 µM (active).

In the case of `CC(=O)N1CCN(c2ccc(OCc3nn(C)c(C)c3-c3cccc4c(CCCOc5cc(C)c(Cl)c(C)c5)c(C(=O)O)n(Cc5cccnc5)c34)cc2)CC1`, the Potency was 2.96 µM (active). `COc1c(C)c2c(c(O)c1CC=C(C)CCC(=O)OCCN1CCOCC1)C(=O)OC2`: the “viability (% of DMSO)” value was 160% (inactive). Regarding `CCC=CC[C@H]1C(=O)CC[C@@H]1CC(=O)OC`, the “viability (% of DMSO)” value is 152% (inactive).
